Molecules are shown by their SMILES. Several values for one entry are separate records, joined by “and”; a condition that tells them apart may be missing. Identical values can stand only once. Screen size: about 360,000 compounds; about 2,100 (0.58%) were called active. The list comes from a sample in which actives are over-represented; it also holds similar structures and randomly drawn compounds. Unmarked numbers belong to inactive results.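 Rule for the calls: active = inhibition above a per-plate cutoff, the mean of that plate's test compounds plus 3 SD (cut at about 27% in these data); inactive = the rest.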

The assay deals with Muscarinic acetylcholine receptor M5 (Homo sapiens) (UniProt P08912). The assay can be described thus: CHRM5 blockers of acetylcholine calcium response – CHO cells, Fluo-8 calcium fluorescence, primary screen (AID 624040).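 Note: 0% = acetylcholine EC80 with DMSO and 100% = DMSO without agonist.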 The settings on record: CHO-hM5 cells, ACh EC80, at 3 µM, hits give high values.
Muscarinic acetylcholine receptor M5 (Homo sapiens), sequence (P08912 whole entry, looked up): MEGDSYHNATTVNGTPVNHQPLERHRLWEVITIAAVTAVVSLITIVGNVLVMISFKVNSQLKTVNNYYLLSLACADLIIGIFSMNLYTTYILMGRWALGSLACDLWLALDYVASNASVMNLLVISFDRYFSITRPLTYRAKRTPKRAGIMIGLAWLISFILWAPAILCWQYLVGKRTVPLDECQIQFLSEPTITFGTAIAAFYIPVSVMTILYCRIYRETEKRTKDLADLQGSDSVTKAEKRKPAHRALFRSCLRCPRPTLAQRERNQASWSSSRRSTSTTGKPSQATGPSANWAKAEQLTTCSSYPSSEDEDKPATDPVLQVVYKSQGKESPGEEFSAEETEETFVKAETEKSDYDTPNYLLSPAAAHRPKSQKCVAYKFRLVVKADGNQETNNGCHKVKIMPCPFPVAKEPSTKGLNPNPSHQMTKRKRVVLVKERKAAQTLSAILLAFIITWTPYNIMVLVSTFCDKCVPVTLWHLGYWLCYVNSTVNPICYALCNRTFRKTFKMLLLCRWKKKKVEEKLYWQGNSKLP
Consider `Cc1c(C)c(C)c(S(=O)(=O)N2CCC3(CC2)OCCO3)c(C)c1C`, for which the inhibition is 5.79%.
The value for `COc1ccc(CNC(=O)COc2cccnc2[N+](=O)[O-])cc1` was 8.36%.
The result for `Cc1ccc(N2C(=O)C3C(c4ccccc4)(C2=O)C3(c2ccccc2)c2ccccc2)cc1` (centres undefined) reads 15.6%.
The value for `Cc1ccc(C(C(=O)NCc2ccco2)N(CC2CCCO2)C(=O)Cn2nnc3ccccc32)cc1` (centres undefined) was -3.06%.
For the molecule `COc1ccc(CNc2ncnc3ccccc23)cc1`, the inhibition is 33.8% (active).
The value for `CN1CCN(C(=O)N2c3ccccc3CCc3ccccc32)CC1` was 98.8% (active); that for `CCOc1ccccc1NC(=S)N1CCN(c2cccc(C)c2C)CC1` was -0.84%.
The value for `Nc1c(Cl)cc(-c2csc(N3CCCC3c3nc4cc(Cl)c(Cl)cc4n3CCOCCO)n2)cc1Cl` (centres undefined) was 15.2%.
The value for `O=C(COC(=O)c1cc(-c2cccs2)nn1-c1ccccc1)Nc1cc([N+](=O)[O-])ccc1Cl` was 1.74%.
With `COC(C/C=C/C(=O)[C@@H](C)OCc1ccccc1)OC`, the inhibition was 3.64%.
The result for `Cc1ccc(-c2noc(CNC(=O)c3ccoc3C)n2)cc1` reads 12.7%; that for `O=C(COc1ncnc2ccccc12)NC(=O)NCc1ccccc1`, 6.01%.
The value for `Cc1cc2oc(=O)cc(CN3CCN(S(=O)(=O)c4cccs4)CC3)c2cc1C(C)C` was 6.3%; that for `CN(C)CC/C=C1\c2ccccc2CSc2ccccc21` was 99.1% (active).
The value for `O=C(Cc1ccc(S(=O)(=O)N2CCOCC2)s1)N1CCN(c2ccc(C(F)(F)F)cc2[N+](=O)[O-])CC1` was 17.4%.
With `O=C(Nc1ccc(Cl)cn1)c1ccccc1-c1ccccc1`, the inhibition was 10.9%.
The value for `Cc1nnc(SCCCCSc2nnc(C)c(=O)[nH]2)[nH]c1=O` was -7.67%; that for `COc1ccc(C(c2nnnn2C2CCCC2)N2CCN(C/C=C/c3ccccc3)CC2)cc1` (centres undefined) was 42% (active); that for `O=C(CCl)Nc1ccc(Sc2ccc(NC(=O)CCl)cc2)cc1` was 2.24%.
For `COc1cccc(CNC(=O)CCC2CCCN(C(=O)c3cc(C)[nH]n3)C2)c1` (centres undefined), the inhibition is 32.7% (active).
`CCOc1ccc(CN(Cc2ccco2)S(=O)(=O)c2ccc(-n3cnnn3)c(OC)c2)cc1`: the inhibition is 4.28%.
As to `CCCc1cc(C(=O)N2CCCC(CO)(CCCc3ccccc3)C2)n(C)n1` (centres undefined), the inhibition is 17%.
Regarding `CC(C)C(=O)N1CCN(CCN=CC2=C(O)CC(c3ccco3)CC2=O)CC1` (centres undefined), the inhibition was -10.8% and 8.17%.
Turning to `O=S(=O)(Nc1ccc(OC(F)(F)F)cc1)c1cccc2nonc12`, the inhibition is 3.29%.
The result for `O=C(NNS(=O)(=O)c1ccc(Cl)cc1)C1CCN(Cc2ccccc2)CC1` reads 40.5% (active); that for `Cc1sc(NC(=O)C2C3CCC(O3)C2C(=O)O)c(C(=O)OC(C)C)c1-c1ccc(Cl)cc1` (centres undefined), -0.97%.
The result for `O=C(Cc1ccc(Cl)c(Cl)c1)Nc1ccc(SC(F)F)cc1` reads 33.6% (active); that for `COc1ccc(C(O)(C2CCCCC2)C(CN2CCCC2)c2ccccc2)cc1` (centres undefined), -3.7%.
The value for `OC[C@@H]1CN(Cc2ccc3c(c2)OCO3)C[C@H](n2cnc3c(NCc4ccco4)ncnc32)O1` was -1.64%; that for `Cc1cn([C@H]2C[C@H](O)[C@@H](/C=C/C(=O)NCCCc3ccccc3)O2)c(=O)[nH]c1=O` was 6.27%; that for `Cc1ccc2cc(CCNC(=O)c3ccc4c(c3)OCO4)c(=O)[nH]c2c1` was -4.27%.
Turning to `COc1ccc(OCC(O)CNC(=O)Nc2ccc(Cl)cc2)cc1` (centres undefined), the inhibition is 12.7%.
Regarding `Cc1cc2oc3ccc(NCCC4CCCN4C)cc3c(=O)c2cc1C` (centres undefined), the inhibition was 9.19%.
For the molecule `O=C(NCc1ccccc1)C1CCCN(c2nc3ccsc3c(=O)s2)C1` (centres undefined), the inhibition is -8.79%.
For the molecule `CC(=O)c1ccc(S(=O)(=O)N(C)CCCC(=O)N(C)Cc2ccccc2F)cc1`, the inhibition is -0.62%.
The value for `CCN1CCN(C(=O)/C=C\C(=O)O)CC1` was 2.54%; that for `C#CC(CCN1CCCCC1)(OC)c1ccccc1` (centres undefined) was 30.6% (active); that for `CCCC(=O)N1CCC1(C)C(=O)Nc1ccc(-n2cncn2)cc1` (centres undefined) was -3.91%.
Consider `CCOC(=O)C1=NN(c2ccc(Cl)cc2)/C(=C/C2=NCCc3cc(OC)c(OC)cc32)S1`, for which the inhibition was -2.43%.
Consider `CCCNC(=O)NCc1ccc(N2CCCC2=O)cc1`, for which the inhibition is -1.94%.
The result for `OC(COc1ccc2ccccc2c1)Cn1cncn1` (centres undefined) reads -0.83%; that for `CCC(=O)c1ccc(N2CCN(C(=O)c3cc([N+](=O)[O-])ccc3F)CC2)c(F)c1`, 17.6%; that for `Cc1cccc(N(Cc2ccccc2)C(=O)c2cc(S(=O)(=O)N3CCOCC3)ccc2F)c1`, 1.23%.
The value for `CCOc1ccc(C(=O)Nc2ccc(S(=O)(=O)Nc3cc(C)on3)cc2)cc1` was 7.9%.
The value for `CCN1CCC2(CC1)N=C(c1ccc(F)cc1)C(=S)N2C(=O)c1ccc(C)cc1` was 69.5% (active).
Turning to `COc1ccc(CC(=O)Nc2nc(-c3ccc(F)c(F)c3)cs2)cc1OC`, the inhibition is 32.4% (active).
The result for `CC(NC(=O)C(=O)Nc1nccs1)c1ccccc1` (centres undefined) reads 30.9% (active); that for `N#CCc1ccc(NC(=O)c2ccccc2C(=O)Nc2ccc(CC#N)cc2)cc1`, 2.31%; that for `O=c1cc(CN2CCCCCCC2)c2c(ccc3ccccc32)o1`, 1.52%.
